Out of some 95,000 compounds screened, about 460 (0.48%) were called active.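 How the source made its calls: active means inhibition above the batch mean plus 3 SD, with images confirmed as a hit by eye (cut at about 37% in these data); inconclusive means inhibition above that limit but hit not confirmed in images; inactive means inhibition not above that limit.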 For the sample, actives were picked, then their nearest neighbours and some compounds at random.
Experiment: inhibitors of TNFa-induced VCAM1 expression, primary screen, imaging, HUVEC, TNFa stimulus, immunofluorescence (AID 802);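 further: 0% = TNF-stimulated DMSO wells and 100% = unstimulated control wells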
Conditions: HUVEC TNFa-induced VCAM-1 immunofluorescence, high-content imaging; at 2 µM; hits give high values

Row | Compound | inhibition
1 | CCN(CC)S(=O)(=O)c1ccc2c3c(cccc13)C(=O)S2 | 8.1% (inactive)
2 | COc1ccc(C2C(C(C)=O)=C(O)C(=O)N2c2nccs2)cc1 (stereo not given) | 12.3% (inactive)
3 | COc1ccc(-c2nnc(SCC(=O)NC3CCCCC3)o2)cc1OC | 87.2% (active)
4 | O=S(=O)(c1cccc(S(=O)(=O)N2CCC(n3nnc4ccccc43)CC2)c1)N1CCCCC1 | -12.3% (inactive)
5 | CC(=O)c1cccc(S(=O)(=O)N2CCC(n3nnc4cc(F)ccc43)CC2)c1 | 54.7% (active)
6 | S=C(NCCC1=CCCCC1)Nc1ccccc1 | 2.2% (inactive)
7 | O=C(Nc1ncc2c(n1)CC(c1ccco1)CC2=O)c1ccc(Cl)cc1 (stereo not given) | 91.4% (active)
8 | COC(=O)c1ccc(S(=O)(=O)N2CCC(c3nc4ccccc4o3)CC2)cc1 | -1.2% (inactive)
9 | CCOc1ccccc1N=C1NC(=O)CS1 | -6.9% (inactive)
10 | CCc1cc(C(c2ccccc2OC)N2CCOCC2)c(NC(=O)c2ccccc2)s1 (stereo not given) | 3.5% (inactive)
11 | NC(=O)COc1ccc(/C=N/NC(=O)C2CCCN2S(=O)(=O)c2ccc(Cl)cc2)cc1 (stereo not given) | 17.1% (inactive)
12 | O=S(=O)(Cc1cc(Sc2ccccc2)nc(-c2ccccc2)n1)c1ccccc1 | -28.4% (inactive)
13 | CSc1nc(N(C)NC(=O)c2cccc(C)c2)c2ccccc2n1 | 83.3% (active)
14 | C=CCn1c(SCC(=O)c2ccc(Br)cc2)nnc1C(C)NC(=O)Cc1ccc(OC)cc1 (stereo not given) | 12.4% (inactive)
15 | O=C(OC1CCCCC1=O)c1cccc(S(=O)(=O)NCc2ccccc2)c1 (stereo not given) | -3.3% (inactive)
16 | Cc1cc(C(F)F)n2nc(C(=O)Nc3ccc(S(=O)(=O)NC45CC6CC(CC(C6)C4)C5)cc3)nc2n1 | 5.2% (inactive)
17 | COc1cccc(CNc2nc3nc4c(c(=O)n3[nH]2)CCC4)c1 | 15.2% (inactive)
18 | CCOC(=O)N1CCN(C(=O)COc2ccc(Cl)cc2C)CC1 | 92.1% (active)
19 | CC(C)CNC(=S)NNC(=O)c1nn(C)cc1Cl | 5.2% (inactive)
20 | CC(C)(C)Cc1nnc(NC(=O)c2cc(-c3ccccc3)nc3ccccc23)s1 | -0.7% (inactive)
21 | O=C(c1ccc2c(c1)OCCO2)C1CCN(S(=O)(=O)c2cccc(F)c2)CC1 | -12.7% (inactive)
22 | COc1cc(C(=O)N2CCN(C/C=C/c3ccccc3)CC2)cc(OC)c1C | -10.4% (inactive)
23 | O=C(/C=C/c1ccco1)Nc1ccc(Oc2ccccc2)cc1 | 6.5% (inactive)
24 | Oc1ccccc1/C=N/n1c(-c2cccs2)n[nH]c1=S | -7.1% (inactive)

Row | Compound | inhibition
25 | Cc1cccc(S(=O)(=O)CC(=O)Nc2nc(-c3ccccc3)cs2)c1 | -5.3% (inactive)
26 | Cc1ccc(SCC(=O)c2cc(C)c(OC(=S)N(C)C)c(C)c2)cc1 | 8.8% (inactive)
27 | Cc1cc(/C=N/NC(=O)CC2(C)OCCO2)c(C)n1-c1ccc(Cl)c(Cl)c1 | -7.1% (inactive)
28 | CSCc1cc(N2CCOCC2)nc(SCc2ccc(Cl)cc2Cl)n1 | 5.1% (inactive)
29 | C=CCNC(=S)NNc1ncnc2sc3c(c12)CC(C)(C)OC3 | 27.9% (inactive)
30 | COc1ccc(-c2c(C(C)=O)c(C)nc3sc4c(=O)n(-c5ccc(C)cc5)nnc4c23)cc1 | 12% (inactive)
31 | Cc1cc(C)c2c(-n3cccc3)c(NC(=O)OCc3ccccc3)sc2n1 | 25.4% (inactive)
32 | O=C(Nc1cc(-c2nn(CC(=O)N3CCCCC3)c(=O)c3ccccc23)ccc1N1CCOCC1)c1ccc(Cl)cc1 | 12.6% (inactive)
33 | Cc1n[nH]c(=S)n1/N=C/c1ccc(Br)o1 | 4.4% (inactive)
34 | CCn1c2ccccc2c2cc(NC(=O)C/C(C)=N/NC(=O)c3ccccc3N)ccc21 | 1.3% (inactive)
35 | Cc1ccccc1N1CCN(CCCOc2ccc3c(C)cc(=O)oc3c2)CC1 | -7.7% (inactive)
36 | COC(=O)C1=C(Nc2ccc(OC)cc2)C=C(C)C(C(=O)OC)C1c1ccc(C)cc1 (stereo not given) | -3.9% (inactive)
37 | CCOc1ccc(C(=O)NC2CCN(C(=O)Nc3ccccc3OC)CC2)cc1 | -14.1% (inactive)
38 | O=C(NCCCN1CCOCC1)c1cnn2c(-c3ccccc3)cc(-c3ccccc3)nc12 | 12% (inactive)
39 | O=C(Cn1ccc([N+](=O)[O-])n1)NCc1cccs1 | 7.9% (inactive)
40 | Cc1ccc(C(=O)c2c(NC(=O)c3ccncc3)sc3c2CCCC3)cc1 | 3% (inactive)
41 | COc1cc(/C=C2\SC(=S)N(Nc3ncc(C(F)(F)F)cc3Cl)C2=O)cc(OC)c1OC | 14.4% (inactive)
42 | O=C(Nc1ncc2c(n1)-c1ccccc1OC2)c1ccc(Cl)cc1 | 6.1% (inactive)
43 | O=C(Nc1ccc(-c2nnc(-c3ccccc3)o2)cc1)c1ccc(Br)o1 | -17.2% (inactive)
44 | COc1cc2cc(CN(CCN3CCCC3)C(=O)Nc3ccccc3Cl)c(=O)[nH]c2cc1OC | 28.3% (inactive)
45 | CCOC(=O)N1CCN(C(=O)COc2ccc(Br)cc2)CC1 | -1.9% (inactive)
46 | COc1ccccc1NC(=O)C1CCCN(c2cc(C)nc3ncnn23)C1 (stereo not given) | 3.1% (inactive)
47 | CCN(CC)CCn1c(=S)[nH]c2ncccc2c1=O | 11% (inactive)
48 | COC(=O)C1C(=O)c2c([nH]c(C(=O)OCCSC)c2C)CC1C (stereo not given) | 1.9% (inactive)

Row | Compound | inhibition
49 | O=C(Cn1cnc2ccccc2c1=O)NCC1COc2ccccc2O1 (stereo not given) | 0.5% (inactive)
50 | c1ccc(Nc2nc(N3CCOCC3)c3ccccc3n2)cc1 | -8.6% (inactive)
51 | COc1ccc(/C=N/Nc2nc3ccccc3o2)cc1OC | -32.9% (inactive)
52 | O=C(NC1(C(F)(F)F)NC(=O)N(Cc2cccnc2)C1=O)c1ccccc1Cl (stereo not given) | 8.4% (inactive)
53 | O=c1[nH]c(CSc2ncc(-c3ccc(F)cc3)n2Cc2ccco2)nc2ccccc12 | -0.9% (inactive)
54 | Cc1nnc(NC(=O)CSc2nc(C3CCCCC3)nc3ccccc23)s1 | -0.5% (inactive)
55 | Cc1ccc(-c2csc(NC(=O)Cc3cccs3)n2)cc1C | 1.5% (inactive)
56 | CCOC(=O)c1ccc(NC(=O)CS(=O)(=O)c2cn(CC)c3ccccc23)cc1 | 7% (inactive)
57 | Cc1ccc(/C=N/NC(=O)c2sccc2OCc2ccc(F)cc2)cc1 | 4% (inactive)
58 | O=C(c1ccccn1)c1ncc(C(F)(F)F)cc1Cl | 2.2% (inactive)
59 | Cc1ccc(C2C(C#N)C(C#N)N3CCCN23)cc1 (stereo not given) | -8% (inactive)
60 | O=C(O)c1cccnc1NC1CCCC1 | -5.2% (inactive)
61 | Cc1cc2cc(CNC(=O)c3cccs3)ccc2[nH]1 | 11.4% (inactive)
62 | O=C(N/N=C\c1ccc(-c2ccc(Cl)c(Cl)c2)o1)C(=O)N1CCCC1 | -4.3% (inactive)
63 | COc1cccc(NC(=O)Cc2ccc(C)cc2)c1 | 3.7% (inactive)
64 | Cc1ccc(NC(=S)NC2CCCC2)cc1 | -15% (inactive)
65 | COc1ccc(OC)c(/C=N/NC(=O)CSc2nnc(C)n2-c2ccccc2)c1 | 0.9% (inactive)
66 | COc1ccc(C(=O)Nc2nc(-c3ccc(S(=O)(=O)N4CCOCC4)cc3)cs2)cc1 | -4.5% (inactive)
67 | CC(C)c1ccc(/C=C/C(=O)NNC(=O)c2cccnc2)cc1 | -5.5% (inactive)
68 | O=C(NC(Nc1nc2ccc([N+](=O)[O-])cc2s1)(C(F)(F)F)C(F)(F)F)c1ccccc1 | 88.1% (active)
69 | CCOC(=O)C1(S(=O)(=O)c2ccccc2)CCN(Cc2ccccc2)CC1 | -5.9% (inactive)
70 | O=C(CN1C(=O)C2C3C=CC(C3)C2C1=O)Nc1nc(-c2ccccn2)cs1 (stereo not given) | 11% (inactive)
71 | COc1ccc(Nc2cc(=O)oc3ccccc23)cc1 | 88.9% (active)
72 | CSc1nc2nc3c(c(=O)n2[nH]1)CCC3 | 7.1% (inactive)

Row | Compound | inhibition
73 | O=C(O)c1ccccc1-c1ccccc1C(=O)Nc1cccc2ccccc12 | 7.4% (inactive)
74 | CCCN(Cc1cc2cccc(C)c2[nH]c1=O)S(C)(=O)=O | -13.9% (inactive)
75 | COC(=O)c1cc2nc(-c3ccccc3)cc(C(F)(F)F)n2n1 | -20.1% (inactive)
76 | CCn1nccc1C(=O)Nc1ccc(Cl)c(Cl)c1 | 2.3% (inactive)
77 | NS(=O)(=O)c1cccnc1Nc1cccc(Cl)c1 | -4.5% (inactive)
78 | COc1ccccc1/C=C/C1=NC(=C\N(C)C)/C(=O)O1 | 5.1% (inactive)
79 | C/C(=C\C(=O)c1ccccc1)Nc1cccc(O)c1 | -2.3% (inactive)
80 | CC(=O)c1cn(CCCCCCCCCCn2cc(C(C)=O)c(=O)[nH]c2=O)c(=O)[nH]c1=O | 5.5% (inactive)
81 | O=C(c1ccc(Cl)cc1)c1cnc(Nc2ccccc2)s1 | 4.4% (inactive)
82 | Nc1cc(=O)nc(SCc2ccccc2)n1Cc1ccco1 | 95% (active)
83 | CC(=O)Nc1ccccc1OC(=O)N1CCOCC1 | -16.3% (inactive)
84 | Cc1cc(C)n(-c2cc(Oc3ccccc3)ncn2)n1 | 13.4% (inactive)
85 | Cc1cc(Oc2ccccc2)nc(N2CCOCC2)n1 | 0.8% (inactive)
86 | CC(CNC(=O)c1ccc(Br)o1)NC(=O)c1ccc(Br)o1 (stereo not given) | -12.4% (inactive)
87 | FC(F)(F)c1cc(-c2ccco2)nc(NCc2ccc(Cl)cc2)n1 | 9.6% (inactive)
88 | O=C(Nc1cc2c3c(c1)C1CCCC1CN3CC1CCCC21)c1ccc([N+](=O)[O-])cc1 (stereo not given) | 3% (inactive)
89 | CCN(CC)c1ccc(/C=N/Nc2nc(C)cc(=O)[nH]2)cc1 | 11.9% (inactive)
90 | Cc1ccoc1C(=O)Nc1cccc(Oc2ccccc2)c1 | -7.5% (inactive)
91 | CC(O)CN(Cc1ccc(Cl)cc1)CC(C)O (stereo not given) | -2.6% (inactive)
92 | Cc1cccc(C)c1NC1=NC(=S)N(c2ccc(N(C)C)cc2)C1(C)C | -2.5% (inactive)
93 | CCC(=O)Nc1ccc2nc(C)n(Cc3ccccc3Cl)c(=O)c2c1 | -5.1% (inactive)
94 | COc1ccc(CN(C(=O)CSc2nnc(-c3ccc(OC)c(OC)c3)o2)c2ccc(F)cc2)cc1 | 17.6% (inactive)
95 | O=c1c([N+](=O)[O-])cc(C(F)(F)F)cn1Cc1cccc(Cl)c1 | 3.2% (inactive)
